The source made the active and inactive calls. Cut-off read from the data, not from the text of the source, unless noted: active = inhibition above about 80%; inactive = the rest.
What was measured:
[1] = CRL2098 osteosarcoma cell growth inhibition, synergistic combos for chromothripsis tumors, BGB or cisplatin IC20 combos (AID 1671454); settings: CRL2098 osteosarcoma cells, drug combinations, stronger effect = higher value;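 note: cells exposed for 96 h before readout; 0% = vehicle DMSO and 100% = killing by high DMSO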
[2] = HD-MB03 medulloblastoma cell growth inhibition, synergistic combos for chromothripsis tumors, BGB or cisplatin IC20 combos (AID 1671455; in the data active = inhibition above about 83%;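 note: 0% = vehicle DMSO and 100% = high DMSO as cytotoxic control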); settings: HD-MB03 medulloblastoma cells, stronger effect = higher value
[3] = UWB1.289 ovarian carcinoma cell growth inhibition, synergistic combos for chromothripsis tumors, BGB or cisplatin combos (AID 1671456); settings: UWB1.289 ovarian carcinoma cells, stronger effect = higher value;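 note: cells exposed to compound for four days; 0% = vehicle DMSO and 100% = killing by high DMSO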
[4] = LFS_MB_2R medulloblastoma cell growth inhibition, synergistic combos for chromothripsis tumors, cisplatin combos (AID 1671457); settings: LFS_MB_2R medulloblastoma cells, stronger effect = higher value;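 note: cells exposed to compound for four days before readout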
[5] = MDA-MB-436 breast carcinoma cell growth inhibition, synergistic combos for chromothripsis tumors, BGB or cisplatin combos (AID 1671458; call rule not given here;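 note: cells exposed for 96 hours; 0% = vehicle DMSO and 100% = killing by high DMSO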); settings: MDA-MB-436 breast carcinoma growth inhibition, drug combinations, stronger effect = higher value
[6] = UWB1.289_BRCA1 ovarian cancer growth, cell-based, BGB or cisplatin combinations (AID 1671459); settings: UWB1.289 BRCA1 ovarian carcinoma, drug combinations, stronger effect = higher value
[7] = human astrocyte viability loss, single and combined drugs, cytotoxicity control for chromothriptic childhood tumor combination screen, cell-based, BGB or cisplatin IC20 combos (AID 1671460); settings: Human astrocytes, drug combinations, stronger effect = higher value;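 note: cells exposed to compounds for 96 hours before viability readout; 0% = vehicle and 100% = killing control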
[8] = growth inhibition of BT084 medulloblastoma cells, cell-based, ICGC_MB145, cisplatin and BGB IC40 combos (AID 1671461); settings: drug combinations, stronger effect = higher value;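 note: cells exposed to drugs for 96 hours; 0% = vehicle DMSO and 100% = high DMSO full killing control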
[9] = growth inhibition of RCMB18 medulloblastoma cells, cell-based, cisplatin and BGB IC40 combos (AID 1671462); settings: stronger effect = higher value;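 note: cells exposed to compound for four days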
[10] = growth inhibition of CRL1545 osteosarcoma cells, cell-based, cisplatin and BGB IC20 combos (AID 1671464); settings: stronger effect = higher value;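 note: cells exposed to compound for 96 hours before readout; 0% = vehicle DMSO and 100% = high DMSO killing control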
[11] = LFS_MB_P medulloblastoma growth inhibition, cell-based, chromothripsis tumors, cisplatin or BGB combos (AID 1671449); settings: LFS_MB_P medulloblastoma cells;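 note: cells exposed for 96 hours; 0% = vehicle DMSO and 100% = killing by high DMSO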
[12] = HDN33 neuroblastoma growth inhibition, cell-based, chromothripsis tumors, cisplatin or BGB combos (AID 1671450); settings: HDN33 neuroblastoma cells, stronger effect = higher value;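 note: cells exposed to compound for four days; 0% = vehicle DMSO and 100% = cell killing by high DMSO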
[13] = ICB984 medulloblastoma cell growth inhibition, synergistic combos for chromothripsis tumors, cisplatin or BGB combos (AID 1671451; call rule not given here;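 note: cells exposed for 96 hours before readout; 0% = vehicle DMSO and 100% = killing by high DMSO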); settings: ICB984 medulloblastoma cells, drug combinations, stronger effect = higher value
[14] = LFS_MB_1R medulloblastoma cell growth inhibition, synergistic combos for chromothripsis tumors, cisplatin or BGB combos (AID 1671452); settings: LFS_MB_1R medulloblastoma cells, stronger effect = higher value;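 note: cells exposed for 96 hours before readout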
[15] = HTB85 osteosarcoma cell growth inhibition, synergistic combos for chromothripsis tumors, BGB or cisplatin IC20 combos (AID 1671453); settings: HTB85 osteosarcoma cells, drug combinations, stronger effect = higher value;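 note: cells exposed for 96 hours before readout; 0% = vehicle DMSO and 100% = high DMSO killing control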
[16] = measured here: combination with BGB at IC20, at 0.5 µM
[17] = measured here: combination with cisplatin at IC20, at 0.5 µM
[18] = measured here: combo with BGB at IC20, at 0.5 µM
[19] = measured here: combo with cisplatin at IC20, at 0.5 µM
[20] = measured here: inhibition with BGB combination, at 0.05 µM
[21] = measured here: inhibition with cisplatin combination, at 0.05 µM
[22] = measured here: combination with cisplatin, at 0.5 µM
[23] = measured here: combination with cisplatin, at 5 µM
[24] = measured here: BGB combination, at 0.5 µM
[25] = measured here: BGB combination, at 5 µM
[26] = measured here: cisplatin combination, at 0.5 µM
[27] = measured here: cisplatin combination, at 5 µM
[28] = BGB combination, concentration series, at 5 µM
[29] = cisplatin combination, concentration series, at 5 µM
[30] = measured here: combo with BGB IC20, at 0.5 µM
[31] = measured here: combo with cisplatin IC20, at 0.5 µM
[32] = cisplatin combination, at 0.5 µM
[33] = measured here: BGB IC40 combination 0.05 uM, at 0.05 µM
[34] = measured here: BGB IC40 combination, at 0.05 µM
[35] = measured here: with BGB IC20 combination, at 0.5 µM
[36] = measured here: with cisplatin IC20 combination, at 0.5 µM
[37] = measured here: combination with BGB IC40, at 0.05 µM

## CC(C)OC(=O)[C@H](C)NP(=O)(OC[C@H]1O[C@@H](n2ccc(=O)[nH]c2=O)C(C)(F)[C@@H]1O)Oc1ccccc1 (stereo partly specified)
[1]; at 0.5 µM
  inhibition: -24.2% (inactive)
[1]; [16]
  inhibition: -7.71%
[1]; [17]
  inhibition: -18.3%
[2]; at 0.5 µM
  inhibition: -8.35% (inactive)
[2]; [18]
  inhibition: -6.27%
[2]; [19]
  inhibition: -4.66%
[3]; at 0.5 µM
  inhibition: -8.12% (inactive)
[3]; [20]
  inhibition: -21%
[3]; [21]
  inhibition: -18.4%
[4]; at 0.5 µM
  inhibition: -25.3% (inactive)
[4]; [22]
  inhibition: -17.8%
[4]; [23]
  inhibition: -16.1%
[5]; at 0.5 µM
  inhibition: -10.8% (inactive)
[5]; [24]
  inhibition: -6.58%
[5]; [25]
  inhibition: -5.34%
[5]; [26]
  inhibition: -21%
[5]; [27]
  inhibition: -5.77%
[6]; [28]
  inhibition: 5.64%
[6]; at 0.5 µM
  inhibition: -2.85% (inactive)
[6]; [29]
  inhibition: 12.8%
[7]; at 0.5 µM
  inhibition: 9.43% (inactive)
[7]; [30]
  inhibition: 6.4%
[7]; [31]
  inhibition: 11.7%
[8]; at 0.5 µM
  inhibition: -25.9% (inactive)
[8]; [32]
  inhibition: -7.08%
[8]; cisplatin combination, at 5 µM
  inhibition: 2.71%
[8]; [33]
  inhibition: 66.2%
[8]; single agent, at 5 µM
  inhibition: 3.91%
[9]; at 0.5 µM
  inhibition: -23.5% (inactive)
[9]; cisplatin combo, at 5 µM
  inhibition: -18.9%
[9]; [34]
  inhibition: 1.12%
[9]; [22]
  inhibition: 19.3%
[9]; single agent, at 5 µM
  inhibition: -63.1%
[10]; at 0.5 µM
  inhibition: -19.7% (inactive)
[10]; [35]
  inhibition: -19.2%
[10]; [36]
  inhibition: -19.9%
[10]; single agent, at 0.05 µM
  inhibition: 7.91%
[10]; single agent, at 5 µM
  inhibition: -24.5%

## Nc1ccccc1NC(=O)c1cnccn1
[11]; at 0.5 µM, stronger effect = higher value
  inhibition: -12.4% (inactive)
[11]; measured here: combination with BGB IC20, at 0.005 µM
  inhibition: -41.6%
[11]; measured here: combination with BGB IC40, at 0.005 µM
  inhibition: 85.5%
[11]; [37]
  inhibition: -7.35%
[11]; measured here: combination with cisplatin, at 0.5 µM, stronger effect = higher value
  inhibition: -18.9%
[11]; measured here: combination with cisplatin, at 5 µM, stronger effect = higher value
  inhibition: -28.5%
[12]; BGB combo, at 5 µM
  inhibition: -12.4%
[12]; at 0.5 µM
  inhibition: -14.6% (inactive)
[12]; cisplatin combo, at 5 µM
  inhibition: 6.5%
[12]; [35]
  inhibition: -34.1%
[12]; [36]
  inhibition: 5.82%
[12]; single agent, at 5 µM
  inhibition: 1.32%
[13]; BGB IC20 combo, at 0.005 µM
  inhibition: -16.9%
[13]; BGB IC40 combo, at 0.005 µM
  inhibition: -7.68%
[13]; BGB IC40 combo, at 0.05 µM
  inhibition: -8.97%
[13]; at 0.5 µM
  inhibition: -30.1% (inactive)
[13]; cisplatin combo, at 0.05 µM
  inhibition: -14.5%
[13]; cisplatin combo, at 0.5 µM
  inhibition: -45.8%
[13]; cisplatin combo, at 5 µM
  inhibition: -16.9%
[13]; measured here: 5 uM single agent, at 5 µM
  inhibition: -10%
[14]; at 0.5 µM
  inhibition: -27.6% (inactive)
[14]; [37]
  inhibition: -29.7%
[14]; [22]
  inhibition: -55.5%
[14]; [23]
  inhibition: -22%
[15]; at 0.5 µM
  inhibition: -12.2% (inactive)
[15]; measured here: with BGB IC20, at 0.5 µM
  inhibition: -6.35%
[15]; measured here: with BGB IC20, at 5 µM
  inhibition: 4.3%
[15]; measured here: with cisplatin IC20, at 0.5 µM
  inhibition: -15.5%
[15]; measured here: with cisplatin IC20, at 5 µM
  inhibition: 27.4%
[15]; single agent, at 5 µM
  inhibition: -13.3%
[1]; at 0.5 µM
  inhibition: -55.8% (inactive)
[1]; [16]
  inhibition: -72.3%
[1]; [17]
  inhibition: -47%
[2]; at 0.5 µM
  inhibition: -6.67% (inactive)
[2]; [18]
  inhibition: -7.96%
[2]; [19]
  inhibition: -6.22%
[3]; at 0.5 µM
  inhibition: 12.9% (inactive)
[3]; [20]
  inhibition: -30.1%
[3]; [21]
  inhibition: -23.2%
[4]; at 0.5 µM
  inhibition: -19.8% (inactive)
[4]; [22]
  inhibition: -6.3%
[4]; [23]
  inhibition: 1.58%
[5]; at 0.5 µM
  inhibition: -6.35% (inactive)
[5]; [24]
  inhibition: -5.5%
[5]; [25]
  inhibition: -1.92%
[5]; [26]
  inhibition: -13.4%
[5]; [27]
  inhibition: -2.01%
[6]; [28]
  inhibition: 22.6%
[6]; at 0.5 µM
  inhibition: -5.39% (inactive)
[6]; [29]
  inhibition: 17%
[7]; at 0.5 µM
  inhibition: 3.77% (inactive)
[7]; [30]
  inhibition: 3.42%
[7]; [31]
  inhibition: 8.86%
[8]; at 0.5 µM
  inhibition: -7.12% (inactive)
[8]; [32]
  inhibition: -9.24%
[8]; cisplatin combination, at 5 µM
  inhibition: -35.5%
[8]; [33]
  inhibition: -29.6%
[8]; single agent, at 5 µM
  inhibition: 14.3%
[9]; at 0.5 µM
  inhibition: -13.8% (inactive)
[9]; cisplatin combo, at 5 µM
  inhibition: 35.4%
[9]; [34]
  inhibition: -24.6%
[9]; [22]
  inhibition: -43.9%
[9]; single agent, at 5 µM
  inhibition: 21.9%
[10]; at 0.5 µM
  inhibition: 19.6% (inactive)
[10]; [35]
  inhibition: -5.57%
[10]; [36]
  inhibition: 31.1%
[10]; single agent, at 0.05 µM
  inhibition: -21.9%
[10]; single agent, at 5 µM
  inhibition: 32.9%

— PubChem BioAssay
